PubChem BioAssay
Measured potencies and affinities stand elsewhere. Results filed as inconclusive are left out. Active and inactive are the calls of the source. Unless noted, no rule for the calls is given here.

Legend:
[1] = RMG-1 ovarian cancer cell viability loss – cherry-pick, dose response (AID 687029;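 active = signal drop whose fitted half-maximal concentration is at most twice the top valid dose, in every test run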;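 also: cells exposed to compound for 96 hours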)
[2] = CMV-driven luciferase expression suppression in HEK293 – cell-based, luminescence, dry powder, counter-screen for Pax8 inhibitor project, dose response (AID 743020;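 active = signal-lowering compounds whose fitted half-maximal concentration is at or below twice the top tested dose in every run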;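 also: HEK293 cells stably expressing the CMV luciferase reporter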)
[3] = general cell-killing toxicity readout – plate reader, dry powder samples, cytotoxicity control for PAX8 inhibitor project, dose response (AID 743021)
[4] = IGROV1 cell killing – plate reader, dry powder samples, PAX8 inhibitor project, dose response (AID 743043);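 also: more negative means fewer viable cells or more cytotoxicity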
[5] = OVCAR-3 cell viability loss – plate reader, dry powder samples, PAX8 inhibitor project, dose response (AID 743044); settings: max activity: at 35 µM, hits give low values unless noted
[6] = toxicity toward immortalized ovarian surface epithelium – cell-based, plate reader, dry powder samples, cytotoxicity control for PAX8 inhibitor project, dose response (AID 743045);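 also: 0% = neutral control median and -100% = positive control median; more negative values mean more cell killing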
[7] = A2780 cell killing – plate reader, dry powder samples, cytotoxicity control, dose response (AID 743046);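 also: 0% = neutral control wells and -100% = cytotoxic reference compound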
[8] = OVCAR8 cell viability loss – plate reader, dry powder samples, PAX8 project, dose response (AID 743197)
[9] = A549 cell cytotoxicity, dose response, cytotoxicity control, plate reader, cherry-pick, antagonist series (AID 743412);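 also: 0% = neutral control wells and -100% = positive control wells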
[10] = toxicity toward HepG2 liver cells – cell-based, plate reader, cherry-pick, antagonist series, cytotoxicity control, dose response (AID 743416);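 also: 0% = neutral control wells and -100% = positive control wells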
[11] = target: Melanocortin receptor 4 (Homo sapiens) (UniProt P32245); experiment: blockade of melanocortin 4 receptor signaling – cell-based, plate reader, cherry pick, counter-screen for LGR2 antagonist project, dose response (AID 743444)

Measured: max activity

O=S(=O)(c1ccccc1)N1CCCCN2[C@H](CO)[C@H](c3ccc(-c4ccccc4F)cc3)[C@H]2C1
inactive: [1] | [2] | [3] | [4] | [5] -5.95% | [6] | [7]

Oc1[nH]c2ccc(Br)cc2c1N=NC(=S)N1CCOCC1
inactive: [1] | [2] | [3]

N#Cc1ccc(-c2ccc([C@@H]3[C@@H]4CN(S(=O)(=O)c5ccc(-c6ccccc6)cc5)C[C@H]3N4)cc2)cc1
inactive: [1] | [2] | [3]

Cc1ccccc1S(=O)(=O)N1CC[C@@H]2[C@H](CO)Nc3ccc(-c4cccc(F)c4)cc3[C@@H]21
inactive: [1] | [2] | [3] | [4] | [6]

C[C@@H]1CN([C@H](C)CO)C(=O)c2cc(NC(=O)Nc3ccc(C(F)(F)F)cc3)ccc2O[C@@H](C)CCCCO[C@H]1CN(C)Cc1ccccc1
inactive: [1] | [2] | [3] | [4] | [5] 12% [at 30 µM, hits give low values] | [6] | [7] | [8]

O=C1/C(=C/c2ccccc2)SC(=S)N1CC(=O)N1CCCCC1c1cccnc1 (stereo not drawn)
not listed: [8] | [9] | [10] | [11]
inactive: all other assays above

C=C1C(=O)O[C@@H]2[C@H]1[C@@H](OC(=O)/C(C)=C/C)C/C(C)=C\C(=O)/C=C(\C)[C@@H]2O
inactive: [1] | [2] | [3]

O=C(Cn1ncc(Cl)c(Cl)c1=O)NC(=O)NC1CCCCC1
inactive: [1] | [2] | [3]

Cc1ccc(S(=O)(=O)Nc2ccc3c(c2)C(=O)N([C@@H](C)CO)C[C@@H](C)[C@@H](CN(C)S(=O)(=O)c2ccc(Cl)cc2)OCCCC[C@@H](C)O3)cc1
inactive: [1] | [2] | [3] | [4] | [5] -15% | [6] | [8]

O=C(Nc1ccccc1)Nc1cc(OCC(F)(F)F)cc(OCC(F)(F)F)c1
inactive: [1] | [2] | [3]

C[C@H](CO)N1C[C@H](C)[C@@H](CN(C)Cc2ccc(Cl)c(Cl)c2)Oc2ccc(NC(=O)Nc3ccc(F)cc3)cc2CC1=O
inactive: [1] | [2] | [3] | [4] | [5] -44% | [6]

O=C(CCc1ccc(S(=O)(=O)NCc2ccccc2)cc1)NCc1cccnc1
inactive: [1] | [2] | [3]

O=S(=O)(Nc1cccc(-c2cn3cccnc3n2)c1)c1ccc(Cl)cc1
inactive: [1] | [2] | [3]

C[C@@H]1CN([C@@H](C)CO)S(=O)(=O)c2ccc(C#Cc3ccc(F)cc3)cc2O[C@@H]1CN(C)C(=O)NC1CCCCC1
inactive: [1] | [2] | [3] | [4] | [5] 23.4% [at 1 µM, hits give low values] | [6] | [7] | [8]

CCCCC(=O)NC(c1ccccc1OC)c1ccc2cccnc2c1O (stereo not drawn)
inactive: [1] | [3]

Cc1ccc(-c2csc(NC3OC(=O)c4ccccc43)n2)cc1 (stereo not drawn)
inactive: [1] | [2] | [3] | [4] | [7]

C[C@@H]1CN([C@H](C)CO)C(=O)c2cc(NC(=O)Nc3ccc(C(F)(F)F)cc3)ccc2O[C@@H](C)CCCCO[C@@H]1CN(C)C(=O)c1ccccc1
inactive: [1] | [2] | [3] | [4] | [6] | [7]

Cc1ccc(S(=O)(=O)N(C)C[C@@H]2Oc3cc(C#Cc4ccncc4)ccc3S(=O)(=O)N([C@H](C)CO)C[C@H]2C)cc1
inactive: [1] | [2] | [3] | [4] | [6] | [7]

CN(C)CCN(C(=O)/C=C/c1cccs1)c1nc2c(F)cc(F)cc2s1
inactive: [1] | [2] | [3] | [6] | [7]

COc1cccc2c1C(=O)c1c(O)c3c(c(O)c1C2=O)C[C@@](O)(C(C)=O)C[C@@H]3O[C@H]1C[C@H](N)[C@H](O)[C@H](C)O1
inactive: [1] | [3]

COc1cccc2c1C(=O)c1c(O)c3c(c(O)c1C2=O)C[C@@](O)(C(=O)CO)C[C@@H]3O[C@H]1C[C@H](N)[C@H](O)[C@H](C)O1
inactive: [1] | [3]

Cc1cc(NC(=O)CCCS(=O)(=O)c2nc(-c3cccs3)cc(C(F)(F)F)n2)no1
inactive: [1] | [2] | [3] | [6]

O=C(NCCc1ccccc1)c1ccc2c(c1)OCCCO2
inactive: [1] | [2] | [3] | [5] | [7]

Cc1nc(SCC(=O)Nc2nc3ccccc3s2)c(C#N)c(C)c1C
inactive: [1] | [2] | [3] | [9]

C[C@@H]1CCCCO[C@H](CN(C)C(=O)Cc2ccccc2)[C@@H](C)CN([C@@H](C)CO)C(=O)c2cc(NC(=O)Nc3ccc(C(F)(F)F)cc3)ccc2O1
inactive: [1] | [2] | [3] | [4] | [6]

O=S(=O)(c1ccccc1F)N1CC[C@@H]2[C@H]1c1cc(-c3cccc(F)c3)ccc1N[C@@H]2CO
inactive: [1] | [2] | [6] | [7]

COc1cc(/C=C2\SC(=S)N(CCC(=O)N3CCCCC3)C2=O)cc(OC)c1OC
inactive: [1] | [2] | [3] | [6]

COc1ccc(S(=O)(=O)N(C)C[C@H]2OCCCC[C@H](C)Oc3ccc(NS(=O)(=O)c4ccc(F)cc4)cc3C(=O)N([C@@H](C)CO)C[C@@H]2C)cc1
inactive: [1] | [2] | [4] | [6] | [7]

C[C@@H]1CN([C@H](C)CO)C(=O)c2cc(NC(=O)NC3CCCCC3)ccc2O[C@@H](C)CCCCO[C@H]1CN(C)Cc1ccc(C(F)(F)F)cc1
inactive: [1] | [2] | [3] | [6]

Cc1noc(C)c1S(=O)(=O)Nc1ccc2c(c1)C(=O)N([C@H](C)CO)C[C@H](C)[C@@H](CN(C)C(=O)Nc1ccc(C(F)(F)F)cc1)OCCCC[C@H](C)O2
inactive: [1] | [2] | [3] | [4] | [6] | [7]

Cc1ccc(S(=O)(=O)Nc2ccc3c(c2)C(=O)N([C@@H](C)CO)C[C@@H](C)[C@H](CN(C)Cc2ccc(C(F)(F)F)cc2)OCCCC[C@H](C)O3)cc1
inactive: [1] | [2] | [3] | [4] | [6] | [7]

O=C(Nc1ccc(F)cc1)N1CCCCN2[C@@H](CO)[C@@H](c3ccc(C#Cc4ccccc4)cc3)[C@@H]2C1
inactive: [1] | [2] | [3] | [7] | [8]

CC(=O)Nc1ccc(S(=O)(=O)c2ccnc3cc(Cl)ccc23)cc1
inactive: [1] | [2] | [3] | [10] | [11]

COc1ccc(CN(C)C[C@H]2OCCCC[C@@H](C)Oc3ccc(NC(=O)Nc4ccc(F)cc4)cc3C(=O)N([C@@H](C)CO)C[C@@H]2C)cc1
inactive: [1] | [2] | [4] | [6]

COc1cccc(S(=O)(=O)N2C[C@@H]3N[C@H](C2)C3c2ccc(/C=C/c3ccccc3)cc2)c1 (stereo partly drawn)
inactive: [1] | [2] | [7]

CC(C)CC#Cc1ccc2c(c1)O[C@H](CN(C)Cc1ccc(C(=O)O)cc1)[C@@H](C)CN([C@H](C)CO)S2(=O)=O
inactive: [1] | [2] | [4] | [6] | [7] | [8]

Cc1cc(C)c2sc(NNC(=O)c3ccc(S(=O)(=O)N4CCc5ccccc5C4)cc3)nc2c1
inactive: [1] | [2] | [3] | [6]

CC1=CC(C)(C)N2C(=O)C3(NCCc4c3[nH]c3ccccc43)c3cc(C)cc1c32 (stereo not drawn)
inactive: [1] | [3]

COc1ccccc1C#Cc1ccc2c(c1)O[C@H](CN(C)Cc1cccnc1)[C@H](C)CN([C@@H](C)CO)S2(=O)=O
inactive: [1] | [2] | [3] | [4] | [6] | [7]

Cc1ccc(S(=O)(=O)Nc2ccc3c(c2)CC(=O)N([C@@H](C)CO)C[C@H](C)[C@@H](CN(C)C(=O)Nc2ccc(C(F)(F)F)cc2)O3)cc1
inactive: [1] | [2] | [4] | [5] 7.6% [at 2.1 µM, hits give low values] | [6] | [7] | [8]

C[C@@H]1CCCCO[C@H](CN(C)Cc2ccc(C(F)(F)F)cc2)[C@H](C)CN([C@@H](C)CO)C(=O)c2cc(NS(=O)(=O)c3ccc(F)cc3)ccc2O1
inactive: [1] | [2] | [3] | [6]

O=C(/C=C/c1ccccc1)Nc1cccc(C(=O)O)c1
not listed: [4] | [8] | [10] | [11]
inactive: all other assays above

C[C@H](CO)N1C[C@H](C)[C@@H](CN(C)Cc2ccc(Cl)c(Cl)c2)Oc2ccc(NS(=O)(=O)c3ccccc3)cc2CC1=O
inactive: [1] | [2] | [3] | [4] | [6] | [7]

Cc1ccc(S(=O)(=O)N(C)C[C@@H]2Oc3cc(C#Cc4ccncc4)ccc3S(=O)(=O)N([C@H](C)CO)C[C@@H]2C)cc1
not listed: [5] | [9] | [10] | [11]
inactive: all other assays above

C[C@H](CO)N1C[C@H](C)[C@@H](CN(C)C(=O)C2CCCCC2)OCCCC[C@H](C)Oc2ccc(NS(=O)(=O)c3ccc(Cl)cc3)cc2C1=O
not listed: [5] | [9] | [10] | [11]
inactive: all other assays above

Cc1ccc(S(=O)(=O)Nc2ccc3c(c2)nc(CCN2CCCC2)n3C)cc1
inactive: [1] | [2] | [3] | [4] | [6] | [7]

CO[C@@H]1CN(C)C(=O)c2cc(NC(=O)c3ccc(-c4ccccc4)cc3)ccc2OC[C@H](C)NC[C@H]1C
inactive: [1] | [2] | [4] | [6] | [8]
